Data as given in PubChem BioAssay (EPA / NIEHS).
Records with an inconclusive call do not appear. The source made the active and inactive calls. Rule for the calls: active = hit-call score of the fitted dose curve at least 0.9, where 1 is the maximum; inconclusive = response in the unintended direction; inactive = score below 0.9.

Target: Nuclear receptor subfamily 1 group I member 2 (Homo sapiens) (UniProt O75469)
Test: ATG_PXR_TRANS: Attagene TRANS-FACTORIAL HepG2 Assay for human Pregnane X Receptor (PXR) (AID 2283008)
Method: ATG_TRANS is a cell-based, multiplexed-readout assay that uses HepG2, a human liver cell line, with measurements taken at 24 hours after chemical dosing in a 24-well plate.ATG_PXR_TRANS is one of 30 assay component(s) measured or calculated from the ATG_TRANS assay. It is designed to make measurements of mRNA induction, a form of inducible reporter, as detected with fluorescence intensity signals by Reverse transcription polymerase chain reaction (RT-PCR) and Capillary electrophoresis technology.Data from the assay component ATG_PXR_TRANS was analyzed into 1 assay endpoint. This assay endpoint, ATG_PXR_TRANS, was analyzed in the positive analysis fitting direction relative to DMSO as the negative control and baseline of activity. Using a type of inducible reporter, measures of mRNA for gain-of-signal activity can be used to understand the reporter gene at the transcription factor-level as they relate to the gene NR1I2. Furthermore, this assay endpoint can be referred to as a primary readout, because this assay has produced multiple assay endpoints where this one serves a reporter gene function. To generalize the intended target to other relatable targets, this assay endpoint is annotated to the nuclear receptor intended target family, where the subfamily is non-steroidal.
Human liver HepG2 cells are transiently transfected with multiple reporter transcription units (MRTUs) in 6-well plates using FuGene 6 reagent (Roche; 3 ml FuGene/1 mg DNA). The MRTU constructs are regulated by a cis-regulating element (promoter). […] A major difference between the CIS and TRANS system is that in CIS activities of endogenous TFs are measured, whereas the TRANS assay evaluates changes in activities of exogenous, chimeric NR-Gal4 proteins. […] At the end of 24 hour incubation, total RNA was isolated using TriZol reagent (Invitrogen). The isolated RNA is then reverse-transcribed using oligo(dT) primer and Mo-MLV reverse transcriptase (Invitrogen) with DNAse I (Ambion) treatment for 30 min. The one-tenth of the produced cDNA was amplified by PCR using Taq DNA polymerase (Invitrogen) and two reporter sequence-specific primers. The PCR products were fluorescently labeled by primer extension with 6-arboxyfluorescein (6-FAM) 5'-labeled reporter sequence-specific primer (2 min at 95 C, 20 s at 68 C and 10 min at 72 C) and these products were digested with 5U of HpaI (New England Biolabs) for 2h at 37 C. The fragments were purified using Qiaquick PCR columns (Qiagen), analyzed on an ABI 3130xL genetic analyzer (Applied Biosystems) with peak positions identified by using a set of X-rhodamine (ROX)-labeled MapMarker1000 molecular weight standards (BioVentures). The raw capillary electrophoresis data was processed using Attagraph software (Attagene).

Sequence of Nuclear receptor subfamily 1 group I member 2 (Homo sapiens) (O75469 whole entry, looked up): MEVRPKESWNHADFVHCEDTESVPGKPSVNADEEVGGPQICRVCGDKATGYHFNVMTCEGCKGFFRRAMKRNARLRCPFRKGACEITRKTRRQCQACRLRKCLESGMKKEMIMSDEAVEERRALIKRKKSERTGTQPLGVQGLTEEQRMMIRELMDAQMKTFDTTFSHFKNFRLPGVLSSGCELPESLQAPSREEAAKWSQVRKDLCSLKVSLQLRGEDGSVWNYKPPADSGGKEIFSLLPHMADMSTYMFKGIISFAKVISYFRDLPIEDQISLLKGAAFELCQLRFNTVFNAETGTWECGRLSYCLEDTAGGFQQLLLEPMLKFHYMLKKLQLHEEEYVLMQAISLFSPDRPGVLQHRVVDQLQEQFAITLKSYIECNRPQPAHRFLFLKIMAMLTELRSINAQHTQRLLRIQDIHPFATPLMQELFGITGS

Row | SMILES | AC50 | outcome
1 | CC(CC=O)CC(C)(C)C (stereo not given) | 7.15 µM (active) | 
2 | O=C1CCCCC1C1CCCCC1 (stereo not given) | 41.2 µM (active) | 
3 | [Cl][Sc]([Cl])[Cl] |  | inactive
4 | Cc1ccc(S(=O)(=O)N=C=O)cc1 |  | inactive
5 | O=C(Cl)c1c(Cl)c(Cl)c(C(=O)Cl)c(Cl)c1Cl |  | inactive
6 | CCC(C)C(=O)OC (stereo not given) |  | inactive
7 | O=C(C=Cc1ccccc1)OCCc1ccccc1 |  | inactive
8 | CC=CC(=O)OCC(C)C |  | inactive
9 | OCCCc1ccccc1 |  | inactive
10 | CC1CCC(=O)C1=O (stereo not given) |  | inactive
11 | CCCCCCCC(=O)OCC |  | inactive
12 | CC1OC(=O)C(C)OC1=O (stereo not given) |  | inactive
13 | CN(C)Cc1cc(CN(C)C)c(O)c(CN(C)C)c1 |  | inactive
14 | N#Cc1ccc(C2CCCc3cncn32)cc1 (stereo not given) |  | inactive
15 | CC/C=C\C/C=C\C/C=C\CCCCCCCC(=O)OC | 31.3 µM (active) | 
16 | CC(C)(O)Cc1ccccc1 |  | inactive
17 | C=CC(=O)OCCCCCCOC(=O)C=C | 26.5 µM (active) | 
18 | COC(=O)c1ccc(C(=O)OC)c(C(=O)OC)c1 |  | inactive
19 | CC(=O)OCC=C(C)C |  | inactive
20 | CC(Cl)COP(=O)(OCC(C)Cl)OCC(C)Cl (stereo not given) | 1.37 µM (active) | 

Row | SMILES | AC50 | outcome
21 | C=C(C)C1CC=C(C)CC1 (stereo not given) |  | inactive
22 | CC1=CP(=O)(c2ccccc2)CC1 (stereo not given) |  | inactive
23 | CCCCNS(=O)(=O)c1ccc(C)cc1 |  | inactive
24 | CCCCCCCO |  | inactive
25 | Oc1c(Cl)cc(Cl)c(Cl)c1Cl |  | inactive
26 | C=C(C)C(=O)OCCOC(=O)C(=C)C |  | inactive
27 | COc1cc(O)c(C(=O)c2ccccc2)cc1S(=O)(=O)O |  | inactive
28 | CCCCCCCCCCCCCc1ccccc1 |  | inactive
29 | O=C(Cl)c1ccc(C(=O)Cl)cc1 |  | inactive
30 | CCCCCCCCCCCCCC(=O)OC(C)C |  | inactive
31 | O=C(O)C(F)(F)C(F)(F)C(F)(F)C(F)(F)C(=O)O |  | inactive
32 | CCCCC/C=C\C/C=C\CCCCCCCC(=O)O |  | inactive
33 | CCCc1ccc(O)c(OC)c1 |  | inactive
34 | Oc1ccccc1Cc1ccccc1O |  | inactive
35 | CC(C)(CO)COC(=O)C(C)(C)CO |  | inactive
36 | CCCCCCO |  | inactive
37 | CCCC1CCCC(=O)O1 (stereo not given) |  | inactive
38 | CCCC/C=C/C=C\C=O | 1.57 µM (active) | 
39 | CC(=O)OC/C=C(/C)CCC=C(C)C |  | inactive
40 | CC1=NN(c2ccc(S(=O)(=O)O)cc2)C(=O)C1N=Nc1ccccc1 (stereo not given) |  | inactive
